# In PubChem BioAssay AID1234 (University of Pittsburgh Molecular Library Screening Center, 2008):
# Some of the results follow. The source made the active and inactive calls.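 How the source made its calls: active means EC50 under a set limit for hydrogen peroxide production with the reducing agent DTT present; inactive means the rest.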
# Experiment: compounds producing H2O2 with reducing agent – biochemical, 10-point concentration response, NIH library profiling, artefact control for MLSCN library redox annotation, dose response (AID 1234)
# Settings: DTT-dependent redox cycling H2O2, phenol red-HRP absorbance; activation: H2O2 generation, at 50 µM, stronger effect = higher value
smiles,measurement,value
CCOC(=O)c1c(C)[nH]c2c1-c1ccccc1C(=O)C2=O,EC50,430 nM (active)
same,activation,129%
